From PubChem BioAssay AID1276 (Columbia University Molecular Screening Center, 2008) come the findings set out here.

Hit rate of the full screen: of about 190,000 compounds, about 2,000 (1.1%) were called active.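 Rule for the calls: active = activation above a set limit, based on mean plus 3 SD of controls (cut at about 140% in these data); inconclusive = one replicate above the limit, the other below; inactive = the rest.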 Shown is part of a subset that was picked to be rich in actives.

The nature of the assay: APP 5'UTR reporter signal increase – luciferase, SH-SY5Y cells, primary screen (AID 1276). The note with it: SH-SY5Y APP 5'UTR luciferase reporter, luminescence; at 2 µM; active compounds read high; zero percent = DMSO vehicle wells. For orientation: Reporter assays use an easily measured gene product as a stand-in for the process of interest.
Take `COc1ccc(C2=NOC3(CC(=O)N(c4ccc(C)cc4)C3=O)C2)cc1` (stereo not given): the activation was -3.01% (inactive).
As for `COc1ccccc1NC(=O)c1ccc(C)s1`, the figure is 141% (active).
For `Clc1ccc2nc(CSc3ccccc3)cn2c1`, the activation is 216% (active).
In the case of `CC(=O)Nc1cccc(-c2csc(Nc3cccc(C)n3)n2)c1`, the activation is 177% (active).
Consider `CCCC1(C(=O)OC)NC(c2ccco2)C2C(=O)N(C)C(=O)C21` (stereo not given), for which the activation is 9.69% (inactive).
Take `c1csc(-c2nc(-c3ccncc3)no2)c1`: the activation was 55.4% (inactive).
As for `O=C(CN1CCN(c2ccc(O)cc2)CC1)Nc1cc(S(=O)(=O)N2CCOCC2)ccc1Cl`, the activation is 2.42% (inactive).
As for `COc1ccccc1-c1cc(C(=O)N2CCCCC2)no1`, the figure is 113% (inactive).
Take `COc1ccc(-n2ncc3c(N4CCCc5ccccc54)ncnc32)cc1`: the activation was 48.9% (inactive).
`COc1ccc(OCCNS(=O)(=O)Cc2ccccc2)cc1`: the activation was 8.23% (inactive).
Take `CC(=O)n1cc([C@@H]2C=C(C(=O)N3CCN(Cc4ccc5c(c4)OCO5)CC3)O[C@H](OCc3ccc(CO)cc3)C2)c2ccccc21`: the activation was -22.2% (inactive).
With `O=C(O)c1ccc2c(c1)C(=O)N(c1ccc(/C=C/C(=O)c3ccccc3)cc1)C2=O`, the activation is 19.3% (inactive).
With `COCCSc1nnc(NC(=O)c2cc(OC)c(OC)cc2[N+](=O)[O-])s1`, the activation was 5.07% (inactive).
Take `COc1ccc(-n2c(C)cc(C(=O)CSc3nnc(-c4cccs4)o3)c2C)cc1`: the activation is -0.59% (inactive).
Then `CN1C(=O)/C(=C\c2ccc(-c3ccccc3)o2)SC1=S`, with 5.23% (inactive); and `COc1cccc(N(C(=O)C2COc3ccccc3O2)C(C(=O)NC2CCCCC2)c2ccc(O)cc2)c1` (stereo not given), with -0.98% (inactive).
On to `CC(NC(=O)COC(=O)c1cc(=O)[nH]c2ccccc12)c1ccccc1` (stereo not given), for which the activation is -4.94% (inactive).
With `c1ccc(Nc2nc(-c3ccncc3)cs2)nc1`, the activation is 158% (active).
Consider `CCn1c(SCc2cc(=O)n3ccsc3n2)nc2ccccc21`, for which the activation is -4.54% (inactive).
`O=C(CSc1nc2ccccc2[nH]1)c1cccs1`: the activation is 162% (active).
For the compound `O=C(c1cccc(N2CCCC2=O)c1)N1CCOCC1`, the activation is 10.7% (inactive).
Then `O=C(O)c1cccc(N2C(=O)Nc3ccccc3N2O)c1`, with 27.8% (inactive).
As for `Oc1ccc(-c2csc(Nc3cccnc3)n2)cc1`, the figure is 17.7% (inactive); as for `CCOCCCNC(=S)N1CCC(NC(=O)C2CCCCC2)CC1`, -16.3% (inactive); as for `O=C(/C=C/c1ccc(OCc2c(F)cccc2Cl)cc1)N1CCOCC1`, 12.2% (inactive).
Regarding `Cc1nc(SCC(=O)Nc2cc(C)on2)c2c3c(sc2n1)CCCC3`, the activation is -10.6% (inactive).
On to `Cc1ccnc(NC(=O)c2ccc(NC(=O)c3ccco3)cc2)c1`, for which the activation is 79.3% (inactive).
For `Cc1ncc(CC(=O)n2cc(C(=O)c3cc(Cl)ccc3O)cn2)s1`, the activation was 6.84% (inactive).
For `O=C(Nc1nc(-c2ccc(-c3ccccc3)cc2)cs1)c1cnccn1`, the activation was 11% (inactive).
With `O=C(COC(=O)[C@H](Cc1ccccc1)NC(=O)c1cccs1)Nc1cc(F)ccc1F`, the activation is 12.5% (inactive).
Turning to `Cc1ccc(CN(Cc2cccnc2)C(=S)Nc2cc(Cl)ccc2C)cc1`, the activation is 2.52% (inactive).
Take `CCCCOc1ccc(C(=O)NCc2ccco2)cc1`: the activation was 4.26% (inactive).
In the case of `c1ccc2[nH]c(-c3nc4ccccc4[nH]3)nc2c1`, the activation was 181% (active).
Then `COc1ccc(OC)c(/C=C/C(=O)OCC(=O)Nc2ccc3c(c2)OCCO3)c1`, with -19.2% (inactive).
`COc1ccc(-c2csc(Nc3ccccn3)n2)cc1`: the activation was 205% (active).
With `C(=N\Nc1ccc2ccccc2n1)/c1ccc2c(c1)OCO2`, the activation is 227% (active).
`O=C(O)c1ccc(NC(=O)c2cn(-c3ccccc3)nc2-c2ccc(Cl)cc2)cc1`: the activation was 8.51% (inactive).
With `COc1cccc(/C(C)=N/Nc2ncc(Cl)cc2Cl)c1`, the activation was 24.9% (inactive).
For `CCCC1NC(=S)NC(C)=C1C(C)=O` (stereo not given), the activation is -10.8% (inactive).
Then `CCN(CC)CCNC(=O)c1ccc(NS(=O)(=O)c2ccc3c(c2)OCCO3)cc1`, with 12.6% (inactive); and `COc1ccc(/C=C/C(=O)Nc2ccc3c(c2)OCCO3)cc1OC`, with -0.48% (inactive).
For `COc1ccccc1Oc1ccc(N/C=C2/CCCC2=O)cc1`, the activation is 17.2% (inactive).
Regarding `NC(=O)C1CCN(Cc2nc3c(Br)cc(Br)cc3c(=O)[nH]2)CC1`, the activation is 4.38% (inactive).
For `O=C(Nc1ccc(F)cc1)N1CCCC(c2nc3c(nnn3Cc3ccccc3Cl)c(=O)[nH]2)C1` (stereo not given), the activation is -4.96% (inactive).
For the compound `CC(C)n1c(O)c(N=Nc2ccccn2)c2ccccc21`, the activation is 3.63% (inactive).
As for `Cc1cc(C)c2nc(NC(=O)C3CCCO3)sc2c1` (stereo not given), the figure is 159% (active).
As for `Cc1cc(C)nc(N/N=C/c2c(C)oc3ccccc23)n1`, the activation is 22.1% (inactive).
Turning to `Cc1cc(C(=O)COC(=O)C2CC2)c(C)n1-c1ccc(F)cc1`, the activation was 145% (active).
Turning to `COc1cc(Cl)c(C)cc1NC(=O)[C@@H]1CCCN1C(=O)c1cccs1`, the activation was -25.6% (inactive).
With `COc1ccc(-c2csc(NC(=O)CCCc3cccs3)n2)cc1`, the activation was -2.07% (inactive).
